This note sets out measurements from PubChem BioAssay.

For assay [1], the system named is Neuropilin-2 / VEGF-C interaction (human). The experiment in a line: small molecules blocking Neuropilin-2/VEGF-C interaction – biochemical, microplate binding format, z-score (AID 743281; call rule not given here). Conditions: microplate NRP2/VEGF-C binding assay; stronger effect = lower value.
Assay [2] is described as follows: viability loss in pontine glioma line – cell-based, SU-DIPG-XVII, MIPE5.0, CellTiter-Glo, qHTS, dose response (AID 1347060). Conditions: CellTiter-Glo ATP luminescence.
Assay [3] can be described thus: viability loss in pontine glioma line – cell-based, SU-DIPG-XIII, MIPE5.0, CellTiter-Glo, qHTS, dose response (AID 1347064; cut-off not given, nearly all actives have AC50 up to about 23 µM). Conditions: CellTiter-Glo ATP luminescence.
The nature of assay [4]: viability loss in pontine glioma line – cell-based, SU-DIPG-XXV, MIPE5.0, CellTiter-Glo, qHTS, dose response (AID 1347065).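 Also: cells exposed to compound for 48 hours before ATP readout.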 Conditions: CellTiter-Glo ATP luminescence.
Assay [5] can be described thus: JHH-DIPG-1 glioma cell viability, MIPE5.0 library, CellTiter-Glo luminescence, qHTS (AID 1347067).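 Also: cells exposed to compound for 48 hours before readout.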 Conditions: JHH-DIPG-1 glioma viability, CellTiter-Glo ATP luminescence.
A short description of assay [6]: antimalarial activity against Dd2 strain (AID 2302;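 active = growth inhibition above 50% at the single 2 µM test dose, taken to imply half-maximal potency below 2 µM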;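 also: 0% = DMSO untreated growth and 100% = chloroquine plus artemisinin killed control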). Conditions: P. falciparum Dd2 in RBCs, LDH growth readout, 72 h; at 2 µM; stronger effect = higher value.
Assay [7] can be described thus: human hepatoma cell viability loss – ATP luminescence, cytotoxicity control for P. falciparum antimalarial project, primary screen (AID 2303;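 active = inhibition above 50%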;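 also: 0% = DMSO wells and 100% = digitonin-killed cells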). Conditions: HepG2 viability, 24-48 h, at 10 µM, stronger effect = higher value.
Assay [8] addresses Calcium-dependent protein kinase 1 (Plasmodium falciparum (isolate 3D7)) (UniProt P62344). The assay can be described thus: PfCDPK1 kinase inhibitors, biochemical, TCAMS library (AID 1159585; cut-off not given, nearly all actives have IC50 up to about 0.98 µM;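 also: inhibitors leave more ATP so luminescence rises with inhibition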). Conditions: recombinant PfCDPK1, Kinase-Glo ATP depletion luminescence.
The target of assay [9] is Plasmodium falciparum protein kinase 6 (PK6, PF3D7_1337100) (UniProt Q8IDW1). The assay can be described thus: PfPK6 kinase inhibitors, biochemical, TCAMS library (AID 1159586; call rule not given here). Conditions: recombinant PfPK6, Kinase-Glo ATP depletion luminescence.
Sequence of Plasmodium falciparum protein kinase 6 (PK6, PF3D7_1337100) (Q8IDW1 1-305): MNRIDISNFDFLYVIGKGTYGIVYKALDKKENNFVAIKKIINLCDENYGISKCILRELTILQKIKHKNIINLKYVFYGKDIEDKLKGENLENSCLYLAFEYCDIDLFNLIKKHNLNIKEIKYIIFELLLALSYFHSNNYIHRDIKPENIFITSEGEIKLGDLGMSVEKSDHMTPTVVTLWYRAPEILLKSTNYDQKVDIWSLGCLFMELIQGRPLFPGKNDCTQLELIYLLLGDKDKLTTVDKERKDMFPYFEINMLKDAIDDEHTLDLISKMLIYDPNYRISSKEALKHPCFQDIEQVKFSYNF
The target in assay [10] is Protein kinase 7 (PK7), Plasmodium falciparum 3D7 (PF3D7_0213400) (UniProt Q7YTF7). The assay can be described thus: inhibition of Plasmodium PK7 catalytic activity – biochemical, TCAMS antimalarial set, Kinase-Glo luminescence (AID 1159587; call rule not given here). Conditions: recombinant PfPK7, Kinase-Glo ATP depletion luminescence.
Sequence of Protein kinase 7 (PK7), Plasmodium falciparum 3D7 (PF3D7_0213400) (Q7YTF7 1-343): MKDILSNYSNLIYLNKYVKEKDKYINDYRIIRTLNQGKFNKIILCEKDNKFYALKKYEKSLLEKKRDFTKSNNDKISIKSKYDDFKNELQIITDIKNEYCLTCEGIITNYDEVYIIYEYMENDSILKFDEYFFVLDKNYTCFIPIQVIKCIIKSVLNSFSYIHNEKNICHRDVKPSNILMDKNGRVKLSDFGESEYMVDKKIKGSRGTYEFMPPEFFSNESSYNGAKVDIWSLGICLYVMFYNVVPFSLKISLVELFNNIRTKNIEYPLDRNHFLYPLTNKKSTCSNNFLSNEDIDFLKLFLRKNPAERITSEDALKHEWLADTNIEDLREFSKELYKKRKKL
The target in assay [11] is Calcium-dependent protein kinase 4 (Plasmodium falciparum (isolate 3D7)) (UniProt Q8IBS5). The assay can be described thus: PfCDPK4 kinase inhibitors, biochemical, TCAMS library (AID 1159588; cut-off not given, nearly all actives have IC50 up to about 0.91 µM). Conditions: recombinant PfCDPK4, Kinase-Glo ATP depletion luminescence.
Sequence of Calcium-dependent protein kinase 4 (Plasmodium falciparum (isolate 3D7)) (Q8IBS5 whole entry, looked up): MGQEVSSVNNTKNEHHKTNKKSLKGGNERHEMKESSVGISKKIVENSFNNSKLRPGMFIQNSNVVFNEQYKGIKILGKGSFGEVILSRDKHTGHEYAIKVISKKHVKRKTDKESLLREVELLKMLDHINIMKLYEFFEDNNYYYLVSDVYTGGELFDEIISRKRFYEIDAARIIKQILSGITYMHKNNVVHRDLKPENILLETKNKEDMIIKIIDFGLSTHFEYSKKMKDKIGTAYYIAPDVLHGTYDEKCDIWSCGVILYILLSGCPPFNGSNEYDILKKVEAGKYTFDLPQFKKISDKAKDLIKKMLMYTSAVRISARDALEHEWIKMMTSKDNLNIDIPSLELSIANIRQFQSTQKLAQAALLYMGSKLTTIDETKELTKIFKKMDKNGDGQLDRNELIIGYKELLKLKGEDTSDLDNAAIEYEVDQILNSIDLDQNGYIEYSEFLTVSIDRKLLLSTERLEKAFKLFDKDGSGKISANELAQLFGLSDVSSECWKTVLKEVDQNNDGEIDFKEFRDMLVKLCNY
The nature of assay [12]: growth inhibition, single agents and combos, LFS_MB_1R, cell-based, cisplatin or BGB combos, synergistic combos for chromothripsis tumors (AID 1671452; in the data active = inhibition above about 80%;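 also: cells exposed for 96 hours before readout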). Conditions: LFS_MB_1R medulloblastoma cells, stronger effect = higher value.
Assay [13] can be described thus: growth inhibition, single agents and combos, CRL2098, cell-based, BGB or cisplatin IC20 combos, synergistic combos for chromothripsis tumors (AID 1671454; in the data active = inhibition above about 80%;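 also: cells exposed for 96 h before readout; 0% = vehicle DMSO and 100% = killing by high DMSO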). Conditions: CRL2098 osteosarcoma cells, drug combinations, stronger effect = higher value.
The nature of assay [14]: growth inhibition, single agents and combos, HD-MB03, cell-based, BGB or cisplatin IC20 combos, synergistic combos for chromothripsis tumors (AID 1671455; in the data active = inhibition above about 83%;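 also: 0% = vehicle DMSO and 100% = high DMSO as cytotoxic control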). Conditions: HD-MB03 medulloblastoma cells, stronger effect = higher value.
Assay [15] can be described thus: growth inhibition, single agents and combos, UWB1.289, cell-based, BGB or cisplatin combos, synergistic combos for chromothripsis tumors (AID 1671456; in the data active = inhibition above about 80%;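 also: cells exposed to compound for four days; 0% = vehicle DMSO and 100% = killing by high DMSO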). Conditions: UWB1.289 ovarian carcinoma cells, stronger effect = higher value.
Assay [16] can be described thus: growth inhibition, single agents and combos, LFS_MB_2R, cell-based, cisplatin combos, synergistic combos for chromothripsis tumors (AID 1671457; in the data active = inhibition above about 80%;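 also: cells exposed to compound for four days before readout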). Conditions: LFS_MB_2R medulloblastoma cells, stronger effect = higher value.
A short description of assay [17]: UWB1.289_BRCA1 ovarian cancer growth, cell-based, BGB or cisplatin combinations (AID 1671459; in the data active = inhibition above about 80%). Conditions: UWB1.289 BRCA1 ovarian carcinoma, drug combinations, stronger effect = higher value.
The nature of assay [18]: drug combination toxicity in non-malignant astrocytes – cell-based, BGB or cisplatin IC20 combos, cytotoxicity control for chromothriptic childhood tumor combination screen (AID 1671460; in the data active = inhibition above about 80%;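 also: cells exposed to compounds for 96 hours before viability readout; 0% = vehicle and 100% = killing control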). Conditions: Human astrocytes, viability inhibition, drug combinations, at 0.5 µM, stronger effect = higher value.
Assay [19] in a line: compounds altering HSF1 focus formation in cells – imaging, Selleck Cancer Library (AID 1347162; in the data active = plate-normalised HSF1 focus index below about 0.46). Conditions: human cells, HSF1 nuclear foci imaging, at 10 µM; SSMD: measured here: HSF1 foci SSMD mean; cell count: measured here: cell number; plate-normalised HSF1 focus index: stronger effect = lower value.
The nature of assay [20]: chitosan synthesis blockers in C. neoformans – flow cytometry, Cibacron Brilliant Red staining (AID 1347148; call rule not given here;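 also: compound exposure lasted three days at 37 degrees C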). Conditions: Cryptococcus neoformans chitosan, stronger effect = lower value; at 10 µM unless noted.
[21] abbreviates: measured here: combination with cisplatin, at 0.5 µM.
The mark [22] stands for this setting: measured here: combination with cisplatin, at 5 µM.

Structures are written as SMILES. Where “and” joins values, the source holds several entries; their conditions need not be identical. Equal values may be shown once. Results filed as inconclusive are left out. For some of these results: Results with a measured potency or affinity are listed apart. Calls of active or inactive are those of the source. Unless noted, the limit is not given here; nearly all actives have AC50 up to about 26 µM.

Sequence of Calcium-dependent protein kinase 1 (Plasmodium falciparum (isolate 3D7)) (P62344 whole entry, looked up): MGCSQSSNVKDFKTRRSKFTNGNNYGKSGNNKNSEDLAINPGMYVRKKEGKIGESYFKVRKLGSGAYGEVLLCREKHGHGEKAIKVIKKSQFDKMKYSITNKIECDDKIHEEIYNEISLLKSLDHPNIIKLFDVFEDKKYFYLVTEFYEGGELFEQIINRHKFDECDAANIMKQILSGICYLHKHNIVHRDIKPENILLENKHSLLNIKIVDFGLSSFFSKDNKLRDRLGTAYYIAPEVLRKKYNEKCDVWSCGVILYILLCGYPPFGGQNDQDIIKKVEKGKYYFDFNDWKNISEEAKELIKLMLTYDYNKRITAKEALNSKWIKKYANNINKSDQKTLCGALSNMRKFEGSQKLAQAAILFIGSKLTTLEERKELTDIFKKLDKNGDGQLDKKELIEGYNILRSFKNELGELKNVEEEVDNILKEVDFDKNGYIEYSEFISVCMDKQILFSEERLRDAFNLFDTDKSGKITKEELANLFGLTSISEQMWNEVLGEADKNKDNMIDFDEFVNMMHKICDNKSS

For `NC(=O)c1cccnc1`, in [1], the z-score was 1.84 (inactive). Further, the molecule was classed as inactive in assay [2], in [3], in assay [4] and in assay [5].

As for `COc1cc(Cc2cnc(N)nc2N)cc(OC)c1OC`, in assay [6], the growth inhibition was 2% (inactive). Further, the inhibition in assay [7] is 0% (inactive). Moreover, the outcome in assay [8], in assay [9], in assay [10] and in assay [11] was inactive.

Take `CCn1cc(C(=O)O)c(=O)c2ccc(C)nc21`: the inhibition in [12] (at 0.5 µM) was -19% (inactive) and -13.7% (inactive); in assay [12] (measured here: combination with BGB IC40, at 0.05 µM), -21.7% and -0.433%; in assay [12] (setting [21]) it was -30.2% and 15.7%; in [12] (setting [22]) it was -1.32% and 14.5%; in [13] (at 0.5 µM) it was -8.42% (inactive) and -27% (inactive); in [13] (measured here: combination with BGB at IC20, at 0.5 µM), -13.8% and -3.06%. Also, the inhibition in assay [13] (measured here: combination with cisplatin at IC20, at 0.5 µM) was 2.7% and -23.8%; in [14] (at 0.5 µM) it was -1.5% (inactive) and -3.12% (inactive); in [14] (measured here: combo with BGB at IC20, at 0.5 µM) it was -0.571% and -10.6%; in assay [14] (measured here: combo with cisplatin at IC20, at 0.5 µM), -1.78% and 8.77%; in assay [15] (at 0.5 µM) it was 13.8% (inactive) and -1.94% (inactive); in [15] (measured here: inhibition with BGB combination, at 0.05 µM) it was -3.65% and -15.7%. For the same molecule, the inhibition is 2.92% and -1.74% in [15] (measured here: inhibition with cisplatin combination, at 0.05 µM); 5.5% (inactive) and -20.2% (inactive) in [16] (at 0.5 µM); 1.69% and -14.8% in assay [16] (setting [21]); 8.3% and -22.4% in assay [16] (setting [22]); 11.3% and 18.4% in [17] (BGB combination, concentration series, at 5 µM); 11% (inactive) and -9.48% (inactive) in [17] (at 0.5 µM). The inhibition in assay [17] (cisplatin combination, concentration series, at 5 µM) was 7.14% and -4.85%; in [18], 1.03% (inactive) and 6.47% (inactive); in assay [18] (measured here: combo with BGB IC20) it was -4.36% and 3.89%; in assay [18] (measured here: combo with cisplatin IC20), 17.2% and 0.487%.

On to `Cc1ccc(-n2nc(C(C)(C)C)cc2NC(=O)Nc2ccc(OCCN3CCOCC3)c3ccccc23)cc1`, for which the outcome in [2], in assay [3], in assay [4] and in [5] was inactive. The same molecule registered an SSMD in [19] of 3.54. Also, in [19], the cell count turned out to be 7570. For the same molecule, the plate-normalised HSF1 focus index in assay [19] is 1.13 (inactive).

`COc1c2occc2cc2ccc(=O)oc12`: the call in [2], in assay [3] and in [5] was inactive.

As to `COCCCOc1ccnc(CS(=O)c2nc3ccccc3[nH]2)c1C` (configuration not stated), in assay [1], the z-score is 0.22 (inactive). In addition, the outcome in assay [2] and in assay [4] was inactive.

Regarding `CN1C(=O)CC[C@H]1c1cccnc1`, the z-score in [1] was -0.371 (inactive).

As for `COc1ccc2cc([C@H](C)C(=O)O)ccc2c1`, in assay [1], the z-score was -0.354 (inactive). The outcome in assay [2] and in assay [5] was inactive.

`CC(C)(C)NCC(O)c1ccc(O)c(CO)c1` (configuration not stated): the z-score in [1] was -0.605 (inactive). Also, the outcome in [2], in assay [3], in assay [4] and in [5] was inactive.

As for `CCN(CC)CCOc1ccc(Cc2ccccc2)cc1`, the molecule was called inactive in [3] and in assay [5].

As for `N=c1nc(N2CCCCC2)cc(N)n1O`, the fold fluorescence in [20] was 4.24 [at 238.9 µM] (inactive).

For `Clc1ccccc1CN1CCc2sccc2C1`, the z-score in [1] is 0.918 (inactive). For the same molecule, the outcome in assay [2], in [3], in assay [4] and in [5] was inactive.

For the molecule `O=C(NCC1CCCCN1)c1cc(OCC(F)(F)F)ccc1OCC(F)(F)F` (configuration not stated), the outcome in [2], in [3], in [4] and in assay [5] was inactive.
